Measurements from article PMC7862700, “An all-to-all approach to the identification of sequence-specific readers for epigenetic DNA modifications on cytosine”.

Key:
Assay in all cases: DAPPL (digital affinity profiling via proximity ligation, sequencing); 10 mM Tris-HCl pH 7.5, 50 mM NaCl, 1 mM DTT, 4% glycerol, room temperature, 30 min; GST-TFs on glutathione beads, 16-mer random dsDNA library, 0.1% formaldehyde crosslink after washing; high values mean tight binding
Conditions in all cases: protein: recombinant; tags: N-terminal GST; dsDNA, one strand shown
GABPA = molecular target: T1, GABPA (Homo sapiens, UniProt Q06546 1-454)
T1 sequence: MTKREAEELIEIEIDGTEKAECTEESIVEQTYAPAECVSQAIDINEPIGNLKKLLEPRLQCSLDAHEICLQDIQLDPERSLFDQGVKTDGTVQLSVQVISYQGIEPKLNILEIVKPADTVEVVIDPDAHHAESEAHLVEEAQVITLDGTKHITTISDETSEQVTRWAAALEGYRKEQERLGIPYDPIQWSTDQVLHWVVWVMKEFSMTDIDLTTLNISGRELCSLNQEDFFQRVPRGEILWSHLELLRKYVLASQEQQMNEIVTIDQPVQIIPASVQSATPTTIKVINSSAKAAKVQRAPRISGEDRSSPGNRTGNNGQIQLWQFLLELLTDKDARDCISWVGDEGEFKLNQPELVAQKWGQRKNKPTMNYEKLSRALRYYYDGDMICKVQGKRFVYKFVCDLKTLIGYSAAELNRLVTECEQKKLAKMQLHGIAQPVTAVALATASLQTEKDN
Procedure, shortened: (§1)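 Beads coated with glutathione captured GST-fused human transcription factors that had been expressed in yeast, and the factors were then given DNA barcodes and pooled with a tag-only sample. The pools were incubated with 200 nmole of a random double-stranded 16-mer DNA library in Tris/NaCl/DTT/glycerol buffer for 30 min at room temperature, washed, crosslinked with 0.1% formaldehyde and proximity-ligated with BsaI/T4 ligase at 37 °C for 1 h. PCR amplification and Illumina NextSeq500 sequencing came last. Binding signal is each hexamer's read frequency for a factor divided by its frequency for the tag-only sample.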

ERG = molecular target: T2, ERG (Homo sapiens, UniProt P11308 1-479)
T2 sequence: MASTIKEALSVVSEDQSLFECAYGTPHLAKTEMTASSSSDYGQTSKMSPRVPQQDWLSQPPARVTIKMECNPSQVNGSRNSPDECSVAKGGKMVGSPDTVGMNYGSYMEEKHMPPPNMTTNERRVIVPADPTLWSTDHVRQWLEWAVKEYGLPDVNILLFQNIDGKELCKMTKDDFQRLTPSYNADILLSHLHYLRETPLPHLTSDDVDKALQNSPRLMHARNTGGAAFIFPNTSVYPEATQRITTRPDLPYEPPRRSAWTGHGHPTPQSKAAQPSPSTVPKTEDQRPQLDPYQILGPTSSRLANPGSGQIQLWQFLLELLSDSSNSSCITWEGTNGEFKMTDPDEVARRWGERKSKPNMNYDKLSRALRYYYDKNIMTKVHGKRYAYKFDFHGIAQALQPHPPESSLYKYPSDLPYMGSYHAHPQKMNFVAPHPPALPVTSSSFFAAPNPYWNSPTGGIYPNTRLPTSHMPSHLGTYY
Procedure, shortened: as §1

ELF1 = ELF1 (Homo sapiens, UniProt P32519 1-619)
Procedure, shortened: as §1

EHF = molecular target: T3, EHF (Homo sapiens, UniProt Q9NZC4 1-300)
T3 sequence: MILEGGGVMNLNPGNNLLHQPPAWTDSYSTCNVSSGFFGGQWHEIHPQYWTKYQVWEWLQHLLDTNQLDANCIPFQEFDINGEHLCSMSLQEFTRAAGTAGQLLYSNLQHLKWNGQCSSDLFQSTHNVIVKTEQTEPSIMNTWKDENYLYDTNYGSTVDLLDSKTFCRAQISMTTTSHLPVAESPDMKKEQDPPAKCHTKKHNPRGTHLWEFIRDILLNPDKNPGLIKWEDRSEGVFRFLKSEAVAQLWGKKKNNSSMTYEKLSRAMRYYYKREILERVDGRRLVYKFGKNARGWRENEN
Procedure, shortened: as §1

SPIB = SPIB (Homo sapiens, UniProt Q01892 1-262)
Procedure, shortened: as §1

ELK3 = molecular target: T4, ELK3 (Homo sapiens, UniProt P41970 1-407)
T4 sequence: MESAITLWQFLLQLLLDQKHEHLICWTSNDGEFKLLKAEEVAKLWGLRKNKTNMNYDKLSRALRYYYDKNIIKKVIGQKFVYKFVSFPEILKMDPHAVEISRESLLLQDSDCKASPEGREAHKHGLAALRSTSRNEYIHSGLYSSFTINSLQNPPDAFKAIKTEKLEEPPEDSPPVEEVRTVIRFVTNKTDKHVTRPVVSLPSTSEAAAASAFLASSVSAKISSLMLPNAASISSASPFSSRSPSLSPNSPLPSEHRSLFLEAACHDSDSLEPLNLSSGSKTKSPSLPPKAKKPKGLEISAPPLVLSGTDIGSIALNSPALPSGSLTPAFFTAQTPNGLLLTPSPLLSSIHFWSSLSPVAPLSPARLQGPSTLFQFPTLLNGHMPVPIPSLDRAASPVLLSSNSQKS
Procedure, shortened: as §1

SPIC = molecular target: T5, SPIC (Homo sapiens, UniProt Q8N5J4 1-248)
T5 sequence: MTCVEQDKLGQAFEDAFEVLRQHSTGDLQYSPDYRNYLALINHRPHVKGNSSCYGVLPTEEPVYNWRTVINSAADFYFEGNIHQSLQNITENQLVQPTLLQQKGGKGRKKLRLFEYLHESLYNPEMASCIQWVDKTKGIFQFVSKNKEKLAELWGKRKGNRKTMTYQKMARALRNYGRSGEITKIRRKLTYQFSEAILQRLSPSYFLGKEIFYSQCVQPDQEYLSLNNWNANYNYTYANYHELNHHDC
Procedure, shortened: as §1

ELF4 = ELF4 (Homo sapiens, UniProt Q99607 1-663)
Procedure, shortened: as §1

ELK4 = molecular target: T6, ELK4 (Homo sapiens, UniProt P28324-2 1-405)
T6 sequence: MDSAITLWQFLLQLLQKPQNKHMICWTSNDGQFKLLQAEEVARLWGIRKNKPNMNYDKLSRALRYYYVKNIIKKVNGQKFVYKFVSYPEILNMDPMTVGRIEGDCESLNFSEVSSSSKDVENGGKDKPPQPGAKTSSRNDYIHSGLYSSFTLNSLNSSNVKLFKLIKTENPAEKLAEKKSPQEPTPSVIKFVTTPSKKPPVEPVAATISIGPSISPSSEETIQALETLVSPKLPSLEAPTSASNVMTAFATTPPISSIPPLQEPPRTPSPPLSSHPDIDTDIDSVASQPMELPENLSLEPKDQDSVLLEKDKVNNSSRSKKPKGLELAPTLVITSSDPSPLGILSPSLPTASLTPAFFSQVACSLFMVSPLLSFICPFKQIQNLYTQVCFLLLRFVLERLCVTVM
Procedure, shortened: as §1

ELF3 = molecular target: T7, ELF3 (Homo sapiens, UniProt P78545 1-371)
T7 sequence: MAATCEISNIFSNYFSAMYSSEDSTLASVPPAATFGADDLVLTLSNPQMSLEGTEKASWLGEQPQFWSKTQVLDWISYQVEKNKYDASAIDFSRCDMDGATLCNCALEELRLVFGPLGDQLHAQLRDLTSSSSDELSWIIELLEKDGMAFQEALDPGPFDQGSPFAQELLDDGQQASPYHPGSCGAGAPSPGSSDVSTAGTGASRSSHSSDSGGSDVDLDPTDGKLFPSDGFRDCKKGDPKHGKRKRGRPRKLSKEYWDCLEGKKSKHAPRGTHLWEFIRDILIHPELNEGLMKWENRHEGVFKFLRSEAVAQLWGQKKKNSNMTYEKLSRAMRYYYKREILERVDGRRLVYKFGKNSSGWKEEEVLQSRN
Procedure, shortened: as §1

ERF = molecular target: T8, ERF (Homo sapiens, UniProt P50548 1-548)
T8 sequence: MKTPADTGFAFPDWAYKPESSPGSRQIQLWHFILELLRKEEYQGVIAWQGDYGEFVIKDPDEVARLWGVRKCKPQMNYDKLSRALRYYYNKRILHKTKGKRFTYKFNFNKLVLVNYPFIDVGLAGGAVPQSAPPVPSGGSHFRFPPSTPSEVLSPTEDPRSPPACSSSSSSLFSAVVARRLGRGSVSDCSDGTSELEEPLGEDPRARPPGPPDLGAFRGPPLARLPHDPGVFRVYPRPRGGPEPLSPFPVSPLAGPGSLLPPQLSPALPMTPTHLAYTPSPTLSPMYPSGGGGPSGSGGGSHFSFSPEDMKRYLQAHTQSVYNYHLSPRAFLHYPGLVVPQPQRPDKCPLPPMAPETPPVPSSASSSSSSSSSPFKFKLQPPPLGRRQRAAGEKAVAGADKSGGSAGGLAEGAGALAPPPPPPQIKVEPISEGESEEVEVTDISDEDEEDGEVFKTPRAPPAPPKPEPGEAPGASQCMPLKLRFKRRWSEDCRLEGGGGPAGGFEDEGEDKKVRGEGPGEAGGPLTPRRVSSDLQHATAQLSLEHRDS
Procedure, shortened: as §1

ETV3L = molecular target: T9, ETV3L (Homo sapiens, UniProt Q6ZN32 1-361)
T9 sequence: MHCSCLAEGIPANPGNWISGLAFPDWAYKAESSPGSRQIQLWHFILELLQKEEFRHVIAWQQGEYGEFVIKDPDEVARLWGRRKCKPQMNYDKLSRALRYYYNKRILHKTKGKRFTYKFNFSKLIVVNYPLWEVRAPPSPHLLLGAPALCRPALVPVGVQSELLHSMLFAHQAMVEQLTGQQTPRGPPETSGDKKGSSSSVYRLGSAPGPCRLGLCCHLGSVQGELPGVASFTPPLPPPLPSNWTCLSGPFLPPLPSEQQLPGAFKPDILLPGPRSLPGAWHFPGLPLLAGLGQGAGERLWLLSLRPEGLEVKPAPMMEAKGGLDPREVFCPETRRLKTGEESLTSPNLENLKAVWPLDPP
Procedure, shortened: as §1

SPDEF = molecular target: T10, SPDEF (Homo sapiens, UniProt O95238 1-335)
T10 sequence: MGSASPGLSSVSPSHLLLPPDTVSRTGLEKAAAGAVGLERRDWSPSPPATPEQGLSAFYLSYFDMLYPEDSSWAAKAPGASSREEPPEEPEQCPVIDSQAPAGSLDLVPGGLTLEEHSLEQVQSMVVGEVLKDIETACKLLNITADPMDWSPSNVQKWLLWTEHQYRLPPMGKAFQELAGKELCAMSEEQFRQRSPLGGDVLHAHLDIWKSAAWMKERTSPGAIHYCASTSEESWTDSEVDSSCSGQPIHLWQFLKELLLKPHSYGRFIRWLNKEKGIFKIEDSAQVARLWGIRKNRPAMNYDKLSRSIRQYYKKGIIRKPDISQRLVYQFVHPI
Procedure, shortened: as §1

ETV7 = molecular target: T11, ETV7 (Homo sapiens, UniProt Q9Y603 1-341)
T11 sequence: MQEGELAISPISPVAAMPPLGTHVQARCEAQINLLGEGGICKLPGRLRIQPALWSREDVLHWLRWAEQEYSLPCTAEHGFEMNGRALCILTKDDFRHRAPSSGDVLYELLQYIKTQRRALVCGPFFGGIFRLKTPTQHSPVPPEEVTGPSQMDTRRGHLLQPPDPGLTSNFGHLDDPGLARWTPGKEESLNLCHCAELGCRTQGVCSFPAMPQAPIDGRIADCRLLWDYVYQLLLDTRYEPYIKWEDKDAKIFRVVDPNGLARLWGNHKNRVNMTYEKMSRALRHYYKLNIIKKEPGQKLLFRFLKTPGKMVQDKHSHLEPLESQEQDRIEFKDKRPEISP
Procedure, shortened: as §1

ETS2 = molecular target: T12, ETS2 (Homo sapiens, UniProt P15036 1-469)
T12 sequence: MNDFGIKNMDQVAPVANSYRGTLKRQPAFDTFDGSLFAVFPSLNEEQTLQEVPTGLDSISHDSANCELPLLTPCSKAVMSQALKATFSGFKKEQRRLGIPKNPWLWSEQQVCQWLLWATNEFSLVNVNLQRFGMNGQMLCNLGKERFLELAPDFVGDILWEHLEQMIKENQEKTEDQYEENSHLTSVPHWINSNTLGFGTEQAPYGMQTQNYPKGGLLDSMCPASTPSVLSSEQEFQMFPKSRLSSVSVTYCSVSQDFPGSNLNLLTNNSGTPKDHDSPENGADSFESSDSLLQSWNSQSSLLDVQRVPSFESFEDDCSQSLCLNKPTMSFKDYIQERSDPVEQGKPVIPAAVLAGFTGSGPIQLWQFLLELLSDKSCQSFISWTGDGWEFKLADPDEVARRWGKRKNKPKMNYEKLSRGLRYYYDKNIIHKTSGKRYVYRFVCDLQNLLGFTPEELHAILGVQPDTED
Procedure, shortened: as §1

ETV6 = ETV6 (Homo sapiens, UniProt P41212 1-452)
Procedure, shortened: as §1

ELF1, sequence (P32519 whole entry): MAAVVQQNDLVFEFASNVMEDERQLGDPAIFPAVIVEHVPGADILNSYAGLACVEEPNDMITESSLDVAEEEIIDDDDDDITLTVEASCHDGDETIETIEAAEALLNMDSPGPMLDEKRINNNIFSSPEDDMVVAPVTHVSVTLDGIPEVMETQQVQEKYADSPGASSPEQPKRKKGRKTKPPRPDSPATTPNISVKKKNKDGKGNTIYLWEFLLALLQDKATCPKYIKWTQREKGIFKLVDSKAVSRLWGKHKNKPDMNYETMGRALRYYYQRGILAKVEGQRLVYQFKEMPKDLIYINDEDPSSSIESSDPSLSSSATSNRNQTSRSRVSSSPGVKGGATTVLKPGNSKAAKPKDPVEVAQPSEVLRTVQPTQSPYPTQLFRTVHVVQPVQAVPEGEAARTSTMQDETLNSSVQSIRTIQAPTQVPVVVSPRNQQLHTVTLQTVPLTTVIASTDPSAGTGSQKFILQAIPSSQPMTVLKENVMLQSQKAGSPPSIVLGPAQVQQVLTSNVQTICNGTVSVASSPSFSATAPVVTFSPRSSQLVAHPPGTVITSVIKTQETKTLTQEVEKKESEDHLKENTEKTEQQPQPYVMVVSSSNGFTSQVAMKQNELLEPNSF
ELF4, sequence (Q99607 whole entry): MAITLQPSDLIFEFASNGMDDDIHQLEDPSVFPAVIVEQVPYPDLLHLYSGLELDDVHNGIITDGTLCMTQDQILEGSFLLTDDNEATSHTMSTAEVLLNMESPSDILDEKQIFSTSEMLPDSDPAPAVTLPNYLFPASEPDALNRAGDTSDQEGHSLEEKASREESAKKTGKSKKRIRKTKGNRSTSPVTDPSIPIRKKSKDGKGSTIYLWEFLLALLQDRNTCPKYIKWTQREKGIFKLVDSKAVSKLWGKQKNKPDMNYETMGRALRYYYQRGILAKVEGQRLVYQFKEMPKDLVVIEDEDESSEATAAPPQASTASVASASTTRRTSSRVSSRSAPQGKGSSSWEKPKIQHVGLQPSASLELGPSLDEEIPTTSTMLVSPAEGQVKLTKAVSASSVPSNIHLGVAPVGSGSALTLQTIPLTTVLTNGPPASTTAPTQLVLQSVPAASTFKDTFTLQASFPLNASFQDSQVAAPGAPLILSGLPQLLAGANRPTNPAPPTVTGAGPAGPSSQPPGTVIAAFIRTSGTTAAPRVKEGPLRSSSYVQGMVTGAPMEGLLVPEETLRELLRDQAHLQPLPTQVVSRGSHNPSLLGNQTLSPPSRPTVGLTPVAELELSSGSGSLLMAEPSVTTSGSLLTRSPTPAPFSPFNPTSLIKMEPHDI
ETV6, sequence (P41212 whole entry): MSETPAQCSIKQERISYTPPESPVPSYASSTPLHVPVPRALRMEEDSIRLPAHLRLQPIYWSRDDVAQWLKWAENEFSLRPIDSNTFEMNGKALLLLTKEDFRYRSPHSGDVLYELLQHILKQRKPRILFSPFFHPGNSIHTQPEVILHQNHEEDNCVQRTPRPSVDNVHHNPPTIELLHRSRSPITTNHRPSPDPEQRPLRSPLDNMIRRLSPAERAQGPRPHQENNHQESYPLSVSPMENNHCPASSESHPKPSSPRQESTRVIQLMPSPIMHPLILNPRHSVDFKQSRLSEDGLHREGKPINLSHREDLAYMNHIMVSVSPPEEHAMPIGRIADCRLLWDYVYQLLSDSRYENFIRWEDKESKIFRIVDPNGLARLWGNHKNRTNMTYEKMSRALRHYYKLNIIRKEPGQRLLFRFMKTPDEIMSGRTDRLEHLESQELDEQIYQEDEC
SPIB, sequence (Q01892 whole entry): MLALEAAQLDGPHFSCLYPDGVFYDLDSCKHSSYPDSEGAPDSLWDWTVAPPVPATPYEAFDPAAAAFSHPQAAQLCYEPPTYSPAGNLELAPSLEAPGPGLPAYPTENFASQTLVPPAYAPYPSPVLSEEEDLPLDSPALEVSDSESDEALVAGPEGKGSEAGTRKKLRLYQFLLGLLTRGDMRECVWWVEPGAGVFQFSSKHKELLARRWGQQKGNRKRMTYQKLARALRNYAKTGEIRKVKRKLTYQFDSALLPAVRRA

Row | Sequence | binding signal (GABPA) | binding signal (ERG) | binding signal (ELF1) | binding signal (EHF) | binding signal (SPIB) | binding signal (ELK3) | binding signal (SPIC) | binding signal (ELF4) | binding signal (ELK4) | binding signal (ELF3) | binding signal (ERF) | binding signal (ETV3L) | binding signal (SPDEF) | binding signal (ETV7) | binding signal (ETS2) | binding signal (ETV6)
1 | CTAGCC | 1 fold enrichment (6-mer frequency, TF over GST control) | 1.01 fold enrichment (6-mer frequency, TF over GST control) | 1.07 fold enrichment (6-mer frequency, TF over GST control) | 1 fold enrichment (6-mer frequency, TF over GST control) | 1.02 fold enrichment (6-mer frequency, TF over GST control) | 1.1 fold enrichment (6-mer frequency, TF over GST control) | 1.08 fold enrichment (6-mer frequency, TF over GST control) | 1.01 fold enrichment (6-mer frequency, TF over GST control) | 1.1 fold enrichment (6-mer frequency, TF over GST control) | 1.04 fold enrichment (6-mer frequency, TF over GST control) | 1.13 fold enrichment (6-mer frequency, TF over GST control) | 1.06 fold enrichment (6-mer frequency, TF over GST control) | 1.02 fold enrichment (6-mer frequency, TF over GST control) | 1.02 fold enrichment (6-mer frequency, TF over GST control) |  | 
2 | GATTTA |  |  | 1 fold enrichment (6-mer frequency, TF over GST control) | 1.11 fold enrichment (6-mer frequency, TF over GST control) |  | 1.08 fold enrichment (6-mer frequency, TF over GST control) | 1.02 fold enrichment (6-mer frequency, TF over GST control) | 1.05 fold enrichment (6-mer frequency, TF over GST control) | 1.02 fold enrichment (6-mer frequency, TF over GST control) | 1.02 fold enrichment (6-mer frequency, TF over GST control) | 1.02 fold enrichment (6-mer frequency, TF over GST control) |  | 1.08 fold enrichment (6-mer frequency, TF over GST control) |  | 1 fold enrichment (6-mer frequency, TF over GST control) | 1.05 fold enrichment (6-mer frequency, TF over GST control)
